N-glyco inh = increase of ERlucT glycosylation luciferase signal, primary screen, N-linked glycosylation inhibitor project, D54 ERlucT cells, luminescence, set 2. D54 ERlucT glycosylation luciferase reporter, 24 h; percent of 100 nM tunicamycin response. reporter increase, % at 12.5 µM. 360,000 compounds, 0.23% hits. AID 588692, 2011;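 active means mean luciferase reporter signal, scaled so untreated is 0 and the glycosylation-blocking control 100, at or above a set limit in every replicate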;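 further: luciferase carries N-glycosylation sites so blocking glycosylation raises the light; 0% = median of neutral control wells and 100% = median of 100 nM tunicamycin wells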
EBV LMP1 NFkB = EBV LMP1-driven NF-kappaB luciferase reporter inhibitors, primary screen, cell-based, luminescence, single point. 350,000 compounds, 0.69% hits. inhibition, % at 12.5 µM. LMP1-induced NF-kappaB luciferase reporter cells; in the data active means inhibition above about 41%;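 further: 0% = neutral control wells and 100% = reference inhibitor control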
NSD2 inh = NSD2 histone methyltransferase inhibitors, primary screen, biochemical, AlphaScreen, single concentration, set 2; inhibition, % at 12.5 µM; Histone-lysine N-methyltransferase NSD2 (Homo sapiens), O96028; 310,000 compounds, 0.54% hits; AID 743445, 2014; NSD2 peptide methylation, 120 min; in the data active means inhibition above about 50%
Target sequence (O96028 whole entry, looked up): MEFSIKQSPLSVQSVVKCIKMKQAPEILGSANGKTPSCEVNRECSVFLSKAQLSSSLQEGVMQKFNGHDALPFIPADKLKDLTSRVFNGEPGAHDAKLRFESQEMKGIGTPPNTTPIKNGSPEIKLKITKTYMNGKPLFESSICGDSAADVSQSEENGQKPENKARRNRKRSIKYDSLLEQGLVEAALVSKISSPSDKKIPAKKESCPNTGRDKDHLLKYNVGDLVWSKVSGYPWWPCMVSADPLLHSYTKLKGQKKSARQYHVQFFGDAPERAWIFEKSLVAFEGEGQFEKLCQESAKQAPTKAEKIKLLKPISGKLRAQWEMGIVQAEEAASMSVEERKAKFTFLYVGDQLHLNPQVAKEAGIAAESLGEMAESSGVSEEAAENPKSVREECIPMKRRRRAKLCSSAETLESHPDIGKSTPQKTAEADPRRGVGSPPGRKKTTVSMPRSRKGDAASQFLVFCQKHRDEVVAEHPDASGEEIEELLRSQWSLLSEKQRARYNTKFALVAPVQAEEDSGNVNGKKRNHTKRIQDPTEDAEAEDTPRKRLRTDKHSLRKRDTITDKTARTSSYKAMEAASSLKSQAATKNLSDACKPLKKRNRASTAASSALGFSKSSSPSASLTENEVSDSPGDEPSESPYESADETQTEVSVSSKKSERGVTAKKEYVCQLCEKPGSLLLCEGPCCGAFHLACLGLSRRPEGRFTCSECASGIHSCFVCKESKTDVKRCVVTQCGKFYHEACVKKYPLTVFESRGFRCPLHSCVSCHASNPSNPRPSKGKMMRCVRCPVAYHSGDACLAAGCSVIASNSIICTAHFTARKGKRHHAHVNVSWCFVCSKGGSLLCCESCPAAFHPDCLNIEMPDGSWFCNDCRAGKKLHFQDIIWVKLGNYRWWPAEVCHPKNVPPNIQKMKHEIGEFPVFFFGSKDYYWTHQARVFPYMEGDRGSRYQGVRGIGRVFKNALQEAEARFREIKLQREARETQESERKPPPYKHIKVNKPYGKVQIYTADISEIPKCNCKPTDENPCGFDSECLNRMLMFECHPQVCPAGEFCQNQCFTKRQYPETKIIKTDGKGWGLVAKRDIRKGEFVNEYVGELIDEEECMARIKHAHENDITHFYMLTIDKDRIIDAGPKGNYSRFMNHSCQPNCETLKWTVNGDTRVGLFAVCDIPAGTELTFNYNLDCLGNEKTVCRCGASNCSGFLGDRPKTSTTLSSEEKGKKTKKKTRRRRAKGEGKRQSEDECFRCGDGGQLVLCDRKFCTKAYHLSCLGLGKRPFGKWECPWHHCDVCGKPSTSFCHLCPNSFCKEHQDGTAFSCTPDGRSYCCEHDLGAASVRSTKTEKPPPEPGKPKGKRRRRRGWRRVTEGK
Env fusion inh = inhibitors of HIV-1 Env-driven cell-cell fusion, primary screen, HeLa-JRFL effector, CEM21 target cells, luciferase | inhibition, % at 12.3 µM | 360,000 compounds, 1.1% hits | AID 651610, 2012;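 active means mean replicate inhibition score of at least 50 and every replicate individually at or above 50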;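 further: 0% = plate neutral controls and 100% = maraviroc near 300 nM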
PAX8 inh HTS = inhibitors of PAX8-driven TPO luciferase reporter, primary screen, RMG-I cells, single concentration; SteadyGlo, 24 h; inhibition, % at 12.6 µM; 360,000 compounds, 1.2% hits; AID 652154, 2013;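 active means mean replicate inhibition at least 60% with every replicate also reaching 60%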;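 further: luciferase light reporting Pax8 driven TPO promoter activity; plate controls were median of neutral control wells for no effect and mitoxantrone controls for full effect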
Shn3 inh set2 = reduction of Shn3 3'UTR firefly luciferase signal, primary screen, Schnurri-3 inhibitor project, cell-based, Clone20 osteoblasts, set 2; Clone20 osteoblast Shn3 3'UTR firefly luciferase, 24 h; inhibition, % at 12.5 µM; 360,000 compounds, 0.52% hits;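 active means mean inhibition of at least 75% with every replicate also reaching 75%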;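 further: 0% = median of neutral control wells and 100% = pilot-screen positive control compound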
Numbers without * were called inactive; ? = inconclusive; nt = no result given; [ ] = remark or other dose. In the library only some 2.8% were active in any assay of this set; here they are far more common.

SMILES | N-glyco inh | EBV LMP1 NFkB | NSD2 inh | Env fusion inh | PAX8 inh HTS | Shn3 inh set2
Cc1ccc(CNC(=O)c2cc(-c3ccccc3C)nn2CC2CC(c3cccnc3)=NO2)cc1 (stereo not drawn) | 4 | -8 | nt | 37 | 8 | 92*
CCN(CC)CCCNC(=O)C(C)n1nc(C)c2sc3ccccc3c2c1=O (stereo not drawn) | -1 | -2 | 0 | -28 | 13 | 6
CCOc1cc(CNCCc2ccc(S(N)(=O)=O)cc2)ccc1OCc1ccc(Cl)cc1 | -4 | -65 | nt | nt | nt | 91*
O=C(NCc1ccco1)c1cc(-c2ccccc2)nc2ccccc12 | 1 | 7 | nt | nt | nt | 6
N#Cc1c(NC(=O)CSc2ncc(-c3ccccc3)n2CC2CCCO2)sc2c1CCCC2 (stereo not drawn) | -14 | 2 | -2 | 68* | nt | 55
C[C@H](CO)N1C[C@H](C)[C@H](CN(C)Cc2ccccc2)OCCCC[C@H](C)Oc2ccc(NC(=O)Nc3ccc4c(c3)OCO4)cc2C1=O | nt | nt | nt | 58*[16.7 µM] | 3 | nt
COc1cccc(NC(=O)N(C)C[C@H]2Oc3cc(/C=C/c4ccccc4)ccc3S(=O)(=O)N([C@@H](C)CO)C[C@H]2C)c1 | nt | nt | nt | 6[16.7 µM] | nt | nt
Nc1c(Cl)cnn(-c2ccccc2)c1=O | 1 | nt | -3 | 4 | 8 | 4
CC(C)CC#Cc1cnc2c(c1)C(=O)N([C@H](C)CO)C[C@@H](C)[C@H](CN(C)Cc1ccc3c(c1)OCO3)O2 | nt | nt | nt | 6[16.7 µM] | nt | nt
Cc1cccc(NC(=O)c2ccc(S(=O)(=O)N3CC(C)OC(C)C3)cc2)n1 (stereo not drawn) | 0 | 9 | -3 | 56* | 13 | 6
Cc1cc(C)n(CCC(=O)N/N=C/c2c(O)ccc3ccccc23)n1 | -5 | 56* | 5 | 9 | 47 | 97*
CCCNC(=O)C[C@@H]1C[C@H]2c3cc(NS(=O)(=O)c4ccc(F)cc4)ccc3O[C@H]2[C@H](CO)O1 | nt | nt | nt | -4[16.7 µM] | -10 | nt
COc1ccc(NC(=O)Nc2ccc3c(c2)CC(=O)N([C@@H](C)CO)C[C@@H](C)[C@H](CN(C)Cc2ccc(C(F)(F)F)cc2)O3)cc1 | nt | nt | nt | 61*[16.7 µM] | 45 | nt
C=C1CCN([C@H](C(=O)OCc2ccc(C)cc2)C(C)C)S(=O)(=O)c2ccccc21 | -4 | 11 | nt | 80* | 5 | -7
COc1ccc(NC(=O)N(C)C[C@@H]2Oc3ccc(NC(=O)CCCCCC(=O)Nc4ccccc4N)cc3CC(=O)N([C@@H](C)CO)C[C@H]2C)cc1 | nt | nt | nt | -9[16.7 µM] | 2 | nt
O=C(Nc1ccc2c(c1)[C@@H]1C[C@@H](CC(=O)N3CCc4ccccc4C3)O[C@@H](CO)[C@@H]1O2)Nc1ccccc1F | nt | nt | nt | -13[16.7 µM] | 64* | nt
Oc1ccc2ccccc2c1C=NC12CN3CCN(CN(C3)C1)C2 | 6 | -12 | 113* | nt | nt | 23
Cc1noc(C)c1S(=O)(=O)Nc1cccc2c1O[C@@H](CN(C)CC1CC1)[C@@H](C)CN([C@@H](C)CO)C2=O | nt | nt | nt | 2[16.7 µM] | nt | nt
COc1cc2nc(N(C)C)nc(N)c2cc1OC | 48* | -25 | -1 | nt | nt | -6
CNC(=O)c1cccc(NC(=O)c2ccccc2OCc2ccccc2)c1 | 27* | 16 | -5 | -19 | 3 | 15
O=C(NC1CCC1)[C@@H]1[C@@H](CO)[C@@H]2Cn3c(ccc(-c4ccncc4)c3=O)[C@@H]2N1CCc1ccccc1 | nt | nt | nt | nt | -23 | nt
C[C@@H]1CCCCO[C@@H](CN(C)CC2CCCCC2)[C@H](C)CN([C@H](C)CO)C(=O)c2cc(NC(=O)Nc3ccccc3)ccc2O1 | nt | nt | nt | 41[16.7 µM] | 86* | nt
COc1ccc(-c2nnn(CC(=O)Nc3ccc4c(c3)OCCO4)n2)cc1OC | 3 | -8 | -1 | nt | nt | 85*
Cc1ccccc1-c1ccc2c(c1)O[C@H](CN(C)C(=O)Nc1ccc(C(F)(F)F)cc1)[C@H](C)CN([C@@H](C)CO)S2(=O)=O | nt | nt | nt | 56*[16.7 µM] | 77* | nt
CC(C)NC(=O)N1C[C@H]2[C@@H](c3ccccc31)[C@@H](CO)N2C(=O)Nc1cccc(F)c1 | nt | nt | nt | nt | 2 | nt
SMILES | N-glyco inh | EBV LMP1 NFkB | NSD2 inh | Env fusion inh | PAX8 inh HTS | Shn3 inh set2
CCn1nc(C)cc1-c1nnc(SCC(=O)Nc2ccccc2)n1CCCOC | 1 | 2 | -2 | -16 | -19 | 7
CC(C)c1cc(C(=O)OCC(=O)N2CCN(C(=O)c3ccco3)CC2)c(O)c(C(C)C)c1 | 3 | -3 | 1 | 13 | 113* | 25
CCc1ccc(OCC(=O)NNC(=O)C2CCC2)cc1 | 1 | 1 | 8 | 64* | -4 | 14
COCCNC(=O)/C(C#N)=C/c1ccc(O)c([N+](=O)[O-])c1 | 0 | 20 | 14 | -17 | 10 | -5
COC(=O)[C@H](Cc1ccccc1)N(C)S(=O)(=O)c1cccc(S(=O)(=O)N(C)[C@@H](Cc2ccccc2)C(=O)OC)c1 | -5 | -16 | nt | 9 | -1 | 25
Cc1ccnc2c1ccc1cccnc12 | -10 | 80* | -6 | -199 | 80* | 92*
COc1ccccc1C#Cc1ccc([C@@H]2[C@H](C#N)N(C(=O)C3CCC3)[C@H]2CO)cc1 | nt | nt | nt | 4[16.7 µM] | 7 | nt
Cc1nn(Cc2ccc(Cl)c(Cl)c2)c(C)c1NC(=O)c1cc(-c2ccc3c(c2)OCO3)on1 | -3 | 30 | -1 | 73* | nt | 52
CCOC(=O)c1c(NC(=O)CSc2nnnn2C)sc(C)c1-c1ccc(C)cc1 | -11 | 4 | 4 | 81* | nt | 9
Nc1nc(Sc2ccc([N+](=O)[O-])c3nonc23)c2[nH]cnc2n1 | ? | 3 | 36 | -141 | 97* | 39
CCN(CC)CCCN(Cc1cc2cc3c(cc2[nH]c1=O)OCO3)C(=O)Nc1ccccc1OC | -2 | 7 | 8 | nt | nt | -20
C[C@@H]1CCCCO[C@H](CN(C)S(=O)(=O)c2ccc(Cl)cc2)[C@@H](C)CN([C@@H](C)CO)C(=O)c2cc(NS(=O)(=O)c3cn(C)cn3)ccc2O1 | nt | nt | nt | 0[16.7 µM] | -5 | nt
COc1cccc(-c2ccc3c(c2)[C@@H]2[C@@H](CCN2C(=O)NC2CCCCC2)[C@H](CO)N3C)c1 | nt | nt | nt | 35[16.7 µM] | 86* | nt
C=C(C)c1cccc(C(C)(C)NC(=O)Nc2ccc(Cl)cn2)c1 | -3 | -4 | 0 | 65* | 9 | 22
CCOC(=O)c1ccc(NC(=O)O[C@H]2[C@H](OC(=O)Nc3ccccc3)[C@@H](OC(=O)Nc3ccccc3)[C@@H](OC)O[C@@H]2CO)cc1 | nt | nt | nt | -96[16.7 µM] | 82* | nt
CC(=O)N(C)C[C@H]1Oc2ncc(-c3cncnc3)cc2C(=O)N([C@@H](C)CO)C[C@H]1C | nt | nt | nt | 1[16.7 µM] | nt | nt
CCN(CC)C(=O)C1CCN(Cc2cccc(OCc3ccccc3)c2)CC1 | -1 | 7 | 35 | -5 | -22 | -4
CCCN1C[C@@H](C)[C@@H](OC)CN(C)C(=O)c2ccc(NC(=O)C3CCC3)cc2OC[C@H]1C | nt | nt | nt | 6[16.7 µM] | nt | nt
COc1ccc(Nc2nc(OC)nc(OC)n2)cc1 | 2 | -13 | -3 | -176 | -27 | -16

Screens as filed in PubChem.
